The list is not random: actives were taken first. Their share in the collection is about 1.6%.
KCNQ2 pot = enhances the rat KCNQ2 potassium channel | O88943 | CHO-K1 KCNQ2, FluxOR thallium flux fluorescence; active compounds read high | B-score at 10 µM | 310,000 tested, 0.54% active;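 active = fluorescence ratio B-score at least 3 SD of library B-scores, with initial fluorescence B-score within 3 of them, cut at about 5.3 in these data; same plate scores as AID 2156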;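 also: B-score of peak minus minimum over baseline fluorescence ratio after K+ and Tl+ stimulus; positive B-score means potentiation of KCNQ2 with more thallium influx and brighter signal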
Target sequence (O88943 whole entry, looked up): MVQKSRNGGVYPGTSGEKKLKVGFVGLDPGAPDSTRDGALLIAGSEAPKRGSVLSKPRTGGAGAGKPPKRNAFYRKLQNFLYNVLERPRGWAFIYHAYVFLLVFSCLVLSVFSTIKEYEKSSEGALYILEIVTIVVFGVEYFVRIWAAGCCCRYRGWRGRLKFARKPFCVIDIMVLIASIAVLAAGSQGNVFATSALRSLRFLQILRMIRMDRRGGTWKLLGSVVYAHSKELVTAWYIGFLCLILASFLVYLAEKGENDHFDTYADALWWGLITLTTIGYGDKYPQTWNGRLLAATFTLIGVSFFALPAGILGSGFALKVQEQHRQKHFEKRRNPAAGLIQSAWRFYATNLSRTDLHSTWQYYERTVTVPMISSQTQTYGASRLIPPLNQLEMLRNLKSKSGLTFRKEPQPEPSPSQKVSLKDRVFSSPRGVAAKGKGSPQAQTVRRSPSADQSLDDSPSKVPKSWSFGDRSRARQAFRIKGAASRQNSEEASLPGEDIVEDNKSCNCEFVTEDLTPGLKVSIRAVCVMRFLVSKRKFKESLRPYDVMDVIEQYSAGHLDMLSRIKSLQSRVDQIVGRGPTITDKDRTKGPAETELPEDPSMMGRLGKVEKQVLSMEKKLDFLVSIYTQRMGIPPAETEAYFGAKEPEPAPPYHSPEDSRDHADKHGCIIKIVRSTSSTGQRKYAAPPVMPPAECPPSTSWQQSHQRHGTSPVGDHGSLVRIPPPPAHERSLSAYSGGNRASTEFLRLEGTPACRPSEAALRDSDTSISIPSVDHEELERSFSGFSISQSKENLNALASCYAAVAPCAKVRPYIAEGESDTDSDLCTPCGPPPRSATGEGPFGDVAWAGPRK
KCNQ2 inh = inhibitors of rat KCNQ2 potassium channel; B-score at 10 µM; AID 2156; O88943; 310,000 tested, 1.1% active; CHO-K1 KCNQ2, FluxOR thallium flux, 20 min; active compounds read low;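 active = fluorescence ratio B-score at most minus 3 library SDs, with starting brightness B-score within 2 library SDs, cut at about -5.5 in these data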
* marks the source's active call; other numbers are inactive results; i = inactive; x = no result shown.

SMILES	KCNQ2 pot	KCNQ2 inh
O=C(N/N=C/c1ccc(-c2ccc(Cl)c(C(=O)O)c2)o1)c1cc2c(ccc3ccccc32)o1	5.4*	i
Cc1cc(C)c2sc(N(CCCN(C)C)C(=O)c3ccc(S(=O)(=O)N4CCc5ccccc5C4)cc3)nc2c1	x	i
Cc1ccc(-c2nnc(N3CCC(C)CC3)c3ccccc23)cc1	x	i
COc1ccc(CN(CCC(c2ccc(F)cc2)C2CCOC(C)(C)C2)C(=O)c2ccco2)cc1 (centres undefined)	-5.8	-5.8*
O=c1c2ccccc2nc(SCc2ccccc2Cl)n1Cc1ccccc1	x	i
O=C(CN1CCCCCC1)Nc1ccccc1[N+](=O)[O-]	x	i
COc1ccc(NC(=O)C(c2ccccc2)N2CCN(c3ccccn3)CC2)cc1Cl (centres undefined)	-6.3	-6.3*
Cc1cccc(/C=N/NC(=O)c2cc(Br)ccc2OCc2ccccc2)n1	-5.9	-5.9*
COc1ccccc1NS(=O)(=O)c1cc(C(=O)NCC(C)(C)N2CCOCC2)ccc1C	6.7*	i
CCCc1c(-c2ccc(O)cc2)nn(-c2ccc(O)cc2)c1-c1ccc(O)cc1	-6.6	-6.6*
COCCCn1c(=O)c2ccccc2n(CC(=O)NC2CCCCC2)c1=O	0.92	i
COC(=O)[C@H](CCSC)NC(=O)[C@@H](Cc1cnc[nH]1)NC(=O)OCc1ccccc1	x	i
CCCn1nc(NC(=O)COC)c2cc3cccc(C)c3nc21	x	i
C[C@@H](CN1C2=NC[C@H](Cc3ccccc3)N2C[C@H]1Cc1ccc(O)cc1)NC(=O)CCC1CCCCC1	x	i
Cc1cccc(NC(=S)NCc2ccc3c(c2)OCO3)c1	0.23	i
C/C(CC(=O)Nc1cccc(Cl)c1Cl)=N\NC(=O)c1ccccc1N	x	i
CS(=O)(=O)N1CCN(c2ccccc2NC(=O)Nc2cccc(Cl)c2)CC1	x	i
O=S(=O)(NCCSCc1ccc(Cl)cc1Cl)c1ccc2c(c1)OCCO2	x	i
O=C(N/N=C/c1ccc(O)cc1)/C(=C/c1ccccc1)CCO	x	i
CCOC(=O)c1ccccc1NC(=O)Cc1c(C(=O)O)n(C)c2ccccc12	0.72	i
Cc1cccnc1Nc1nc(-c2ccccc2)cs1	-7.8	-7.8*
COc1ccccc1-c1csc(NC(=O)c2ccc(N3C(=O)CCC3=O)cc2)n1	x	i
CCC(C)n1c(/C=C/c2ccccc2)nc2ccccc21 (centres undefined)	-5.7	-5.7*
NC(=O)N/N=C/c1ccccc1OC(=O)c1ccccc1Br	0.05	i
COc1ccc(N2CC(C(=O)N3CCC(c4nc5ccccc5[nH]4)CC3)CC2=O)cc1 (centres undefined)	x	i
SMILES	KCNQ2 pot	KCNQ2 inh
CNCc1c(C)nn(-c2ccccc2)c1C	10*	i
COCCNC(=O)c1ccc(NC(=O)C2(c3ccccc3)CCCC2)cc1	0.6	i
CN1CCCN(C(=O)CC2(CC(=O)O)CCCCC2)CC1	0.08	i
Cc1ccc(C2=NOC(=O)/C2=C\c2ccccc2)cc1	0.59	i
CC1=CC(C)(C)N(C(=O)c2ccccc2)c2ccccc21	-5.6	-5.6*
C=CCOc1ccccc1CNCCc1ccc(S(N)(=O)=O)cc1	x	i
Cc1nnc(NC(=O)C2CC(=O)N(c3ccccc3)C2)s1 (centres undefined)	0.2	i
O=C(O)c1cccc(NN=C2c3ccccc3-c3ccccc32)c1	x	i
CC(C)Cc1cc(C(C)(C)C)ccc1OC(=S)N(C)C	-7.8	-7.8*
CCOc1ccc(C2C(C(=O)O)CCC(=O)N2C2CCCCC2)cc1 (centres undefined)	x	i
O=C(CN(c1ccc(Cl)cc1)S(=O)(=O)c1ccccc1)N1CCN(c2ccccc2)CC1	-7.4	-7.4*
O=C(NCc1ccncc1)C(=O)NCC1OCCN1S(=O)(=O)c1ccc(F)cc1 (centres undefined)	x	i
CCN(CC)CC(=O)Nc1sc(C)cc1C(=O)c1ccccc1	x	i
Cc1ccc(S(=O)(=O)N2CCC(=O)N(C(COCc3cccc(Cl)c3)Cc3ccccc3)CC2)cc1 (centres undefined)	x	i
O=C(NC1CCCCC1)C1CC=CCC1C(=O)OCC(Cl)=C(Cl)Cl (centres undefined)	-5.5	-5.5*
CC(C)C1=CC2=CCC3C(C)(C(=O)O)CCCC3(C)C2CC1 (centres undefined) (tested in a mixture with another compound)	-5.8	-5.8*
Cn1c(CC(=O)Nc2ccccc2)c(Sc2ccccc2)c2ccccc21	-6.2	-6.2*
COc1cc(N/N=C(\C)c2ccc(O)c(C)c2)nc(-c2ccccc2)n1	x	i
CC(CN1CCN(C)CC1)OC(=O)c1cccc(F)c1 (centres undefined)	x	i
COc1cccc(OC)c1C(=O)N1CCNCC1	x	i
CC(C)(C)OC(=O)N[C@@H](Cc1ccccc1)C(=O)N[C@@H](CO)[C@H](O)[C@@H]1C[C@@H]1C(=O)NC1CC1	0.72	i
Cc1ccc(S(=O)(=O)NCCS(=O)(=O)N2CCN(c3ccc(F)cc3)CC2)cc1	x	i
CCOC(=O)C1CCN(C(=O)c2cc(S(=O)(=O)N3CCCCCC3)ccc2OC)CC1	0.26	i
CSC1=C(C#N)C(CC(C)C)C2=C(CCCC2=O)N1 (centres undefined)	1.4	i
Cc1nn(C(C)(C)C)c(OC(=O)c2ccc3c(c2)OCO3)c1Sc1ccccc1	x	i
SMILES	KCNQ2 pot	KCNQ2 inh
NC(=O)c1ccc(NC(=O)CS(=O)(=O)c2cn(CC(=O)N3CCCCC3)c3ccccc23)cc1	x	i
N#CCCN(C(=O)COc1ccc(F)cc1Br)c1ccccc1F	x	i
Cc1ccc(NC(=O)CSc2nn(-c3ccc(Cl)cc3)c(=S)s2)cc1S(=O)(=O)N(C)C	-7.1	-7.1*
O=C(NC1CCCC1)c1ccc(Cl)c(S(=O)(=O)N2CCCCC2)c1	0.01	i
CCNS(=O)(=O)c1ccc(NC(=O)Cn2cc([N+](=O)[O-])cn2)cc1	0.48	i
CCC(=O)n1nc(NCc2ccccc2OC)nc1NCc1ccccc1OC	-7.3	-7.3*
Cn1c(N2CCN(C(c3ccccc3)c3ccccc3)CC2)nc2ccccc21	-12	-12*
Cc1cccc(C)c1OCc1cc(C(=O)N2CCN(c3ccccc3)CC2C)no1 (centres undefined)	-7.1	-7.1*
CCOC(=O)C1CCN(C(=O)CCc2nnc3ccc(N4CCN(C)CC4)nn23)CC1	x	i
CCOC(=O)Cn1nnc2c(sc3nc4c(c(-c5ccc(Cl)cc5)c32)CCC4)c1=O	-6.7	-6.7*
Cc1nc2c(c(=O)c3ccccc3n2C)c(=O)n1C1CCCCCC1	0.08	i
Cc1c(O)nc(SCC(=O)Nc2ccc3c4c(cccc24)CC3)n(-c2ccccc2)c1=O	12*	i
COc1ccccc1NC(=O)/C(C#N)=C/c1cccn1C	x	i
CCn1c(=O)c2sccc2n(Cc2ccccc2)c1=O	x	i
O=C(CNCc1ccccc1)Nc1ccccc1-c1ccccc1	x	i
CN(Cc1ccccc1)S(=O)(=O)c1csc(C(N)=O)c1	x	i
COc1ccc(Br)cc1/C=N/n1c(-c2ccccc2)n[nH]c1=S	x	i
CCN1C(=O)C(CC(=O)Nc2ccc(OC)cc2)N(CCc2ccc(F)cc2)C1=S (centres undefined)	-7.5	-7.5*
Cc1cccc(OS(=O)(=O)NC(=O)OCC2CCCN3CCCCC23)c1 (centres undefined)	x	i

High-throughput results deposited in PubChem BioAssay by Johns Hopkins Ion Channel Center.
